Assay results published in PubChem BioAssay AID1159580 (chemical genetic matrix, 2015).
Hit rate of the full screen: of about 5,500 compounds, about 2,000 (36%) were called active. Another 18% or so got no clear call; they are omitted. Rule as the data show it: active = normalized growth mostly below about 0.91 (no sharp cut-off); inconclusive = no clear call, values can overlap the other calls; inactive = mostly above about 0.92. Some of the results follow.

Experiment: chemical genetic growth profiling, strain panel (AID 1159580);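 also: tested at 20 µM; growth read once vehicle control cultures reached saturation at 30 °C; 1 = growth at the plate median or of vehicle wells; lower values mean less growth of the strain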
Details: S. cerevisiae deletion strains, growth OD

Measured: normalized growth

COc1cc([C@@H]2c3cc4c(cc3[C@@H](O)C3COC(=O)C32)OCO4)cc(OC)c1O (stereo not given in full)
inactive: locus YAL021C, strain ccr4, active compounds read low 0.971 | locus YAL026C, strain drs2, active compounds read low 0.982 | locus YAL030W, strain snc1, active compounds read low 0.986 | locus YBL061C, strain skt5, active compounds read low 0.988 | locus YBR009C, strain hhf1, active compounds read low 0.988 | locus YBR023C, strain chs3, active compounds read low 1 | locus YBR171W, strain sec66, active compounds read low 0.996 | locus YBR231C, strain swc5, active compounds read low 1 | locus YBR279W, strain paf1, active compounds read low 0.997 | locus YCL011C, strain gbp2, active compounds read low 0.988 | locus YCL016C, strain dcc1, active compounds read low 0.981 | locus YCL061C, strain MRC1, active compounds read low 0.978 | locus YCL069W, strain vba3, active compounds read low 0.985 | locus YCR088W, strain abp1, active compounds read low 0.988 | locus YDL005C, strain med2, active compounds read low 0.979 | locus YDL040C, strain nat1, active compounds read low 0.981 | locus YDR001C, strain nth1, active compounds read low 0.977 | locus YDR069C, strain doa4, active compounds read low 0.988 | locus YDR137W, strain rgp1, active compounds read low 1 | locus YDR159W, strain sac3, active compounds read low 0.994 | locus YDR195W, strain ref2 0.944 | locus YDR297W, strain sur2, active compounds read low 0.989 | locus YDR334W, strain swr1, active compounds read low 0.977 | locus YDR335W, strain msn5, active compounds read low 0.985 | locus YDR392W, strain spt3, active compounds read low 1.01 | locus YEL003W, strain gim4, active compounds read low 0.997 | locus YEL037C, strain rad23, active compounds read low 0.981 | locus YEL061C, strain CIN8 (second series), active compounds read low 0.991 | locus YER015W, strain faa2, active compounds read low 0.993 | locus YER016W, strain bim1, active compounds read low 0.987 | locus YER111C, strain swi4, active compounds read low 0.981 | locus YER155C, strain BEM2 (second series), active compounds read low 1.01 | locus YFR010W, strain ubp6, active compounds read low 0.973 | locus YGL167C, strain pmr1, active compounds read low 0.975 | locus YGL173C, strain kem1, active compounds read low 0.992 | locus YGL227W, strain vid30, active compounds read low 0.995 | locus YGL240W, strain doc1, active compounds read low 1.01 | locus YGL253W, strain hxk2, active compounds read low 0.934 | locus YHR013C, strain ard1, active compounds read low 0.964 | locus YHR027C, strain rpn1, active compounds read low 0.986 | locus YHR030C, strain SLT2, active compounds read low 1.03 | locus YHR079C, strain IRE1, active compounds read low 1.04 | locus YHR142W, strain chs7, active compounds read low 0.971 | locus YJL092W, strain hpr5, active compounds read low 0.977 | locus YJL095W, strain BCK1 (second series), active compounds read low 0.981 | locus YJL095W, strain BCK1, active compounds read low 1.02 | locus YJL115W, strain asf1, active compounds read low 0.966 | locus YJL129C, strain trk1, active compounds read low 0.977 | locus YJL154C, strain vps35, active compounds read low 0.985 | locus YJL164C, strain tpk1, active compounds read low 0.967 | locus YJL166W, strain qcr8, active compounds read low 0.997 | locus YJL187C, strain SWE1, active compounds read low 1 | locus YJR066W, strain TOR1, active compounds read low 0.993 | locus YKL160W, strain elf1, active compounds read low 0.973 | locus YKR026C, strain gcn3, active compounds read low 0.991 | locus YKR091W, strain srl3, active compounds read low 0.978 | locus YLL001W, strain dnm1, active compounds read low 0.953 | locus YLL026W, active compounds read low 0.987 | locus YLL041C, strain sdh2, active compounds read low 0.979 | locus YLR027C, strain aat2, active compounds read low 0.991 | locus YLR113W, strain HOG1, active compounds read low 1.03 | locus YLR221C, strain rsa3, active compounds read low 1.02 | locus YLR258W, strain gsy2, active compounds read low 0.985 | locus YLR262C, strain YPT6 (second series), active compounds read low 1.05 | locus YLR320W, strain mms22, active compounds read low 1.02 | locus YLR342W, strain FKS1, active compounds read low 0.986 | locus YLR357W, strain rsc2, active compounds read low 0.966 | locus YLR370C, strain arc18, active compounds read low 0.983 | locus YLR384C, strain iki3, active compounds read low 0.982 | locus YML120C, strain ndi1, active compounds read low 0.985 | locus YMR058W, strain fet3, active compounds read low 0.979 | locus YMR125W, strain sto1, active compounds read low 0.979 | locus YMR129W, active compounds read low 0.997 | locus YMR205C, strain PFK2, active compounds read low 0.965 | locus YMR231W, strain pep5, active compounds read low 0.977 | locus YNL071W, strain lat1, active compounds read low 0.991 | locus YNL183C, strain NPR1, active compounds read low 0.997 | locus YNL209W, strain ssb2, active compounds read low 0.993 | locus YNL248C, strain rpa49, active compounds read low 0.959 | locus YNL322C, strain KRE1 (second series), active compounds read low 0.991 | locus YNR049C, strain mso1, active compounds read low 0.986 | locus YOR001W, strain rrp6, active compounds read low 0.979 | locus YOR070C, strain gyp1, active compounds read low 0.983 | locus YOR080W, strain dia2, active compounds read low 1 | locus YOR083W, strain WHI5, active compounds read low 0.982 | locus YOR106W, strain vam3, active compounds read low 0.958 | locus YOR231W, strain MKK1, active compounds read low 1.03 | locus YOR265W, strain rbl2, active compounds read low 0.987 | locus YOR270C, strain vph1, active compounds read low 0.94 | locus YOR290C, strain snf2, active compounds read low 0.952 | locus YPL051W, strain arl3, active compounds read low 1.03 | locus YPL078C, strain atp4, active compounds read low 0.949 | locus YPL106C, strain sse1, active compounds read low 0.99 | locus YPL240C, strain hsp82, active compounds read low 0.994 | locus YPL256C, strain CLN2, active compounds read low 1.02
